Key:
Experiment in all cases: log2 ratio of Biotin-Ahx-Ub-VS probe labelling (fragment/DMSO); higher = less target engagement (more negative = stronger competition), active = hit call of the paper (q ≤ 0.05, log2 ratio ≤ -1)
Details in all cases: compound concentration: 200 uM; treatment time: 3 h
[1] = target: USP34 (UniProt Q70CQ2)
Summary of the method: (§1)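 Each value is an average log2 ratio of fragment to vehicle, tested by unpaired t-test. The underlying Spectronaut label-free quantities were global-median-normalised, and only proteins with ≥2 unique peptides were included. Triplicate HEK293T lysate samples (495 µg) were exposed to fragment at 200 µM or vehicle for 3 h, then to Biotin-Ahx-Ub-VS at 0.5 µM final for 1 h, before NeutrAvidin enrichment of labelled DUBs, LysC and trypsin digestion, and diaPASEF LC-MS/MS.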

[2] = target: T1, USP36 (UniProt Q9P275)
T1 sequence (whole entry): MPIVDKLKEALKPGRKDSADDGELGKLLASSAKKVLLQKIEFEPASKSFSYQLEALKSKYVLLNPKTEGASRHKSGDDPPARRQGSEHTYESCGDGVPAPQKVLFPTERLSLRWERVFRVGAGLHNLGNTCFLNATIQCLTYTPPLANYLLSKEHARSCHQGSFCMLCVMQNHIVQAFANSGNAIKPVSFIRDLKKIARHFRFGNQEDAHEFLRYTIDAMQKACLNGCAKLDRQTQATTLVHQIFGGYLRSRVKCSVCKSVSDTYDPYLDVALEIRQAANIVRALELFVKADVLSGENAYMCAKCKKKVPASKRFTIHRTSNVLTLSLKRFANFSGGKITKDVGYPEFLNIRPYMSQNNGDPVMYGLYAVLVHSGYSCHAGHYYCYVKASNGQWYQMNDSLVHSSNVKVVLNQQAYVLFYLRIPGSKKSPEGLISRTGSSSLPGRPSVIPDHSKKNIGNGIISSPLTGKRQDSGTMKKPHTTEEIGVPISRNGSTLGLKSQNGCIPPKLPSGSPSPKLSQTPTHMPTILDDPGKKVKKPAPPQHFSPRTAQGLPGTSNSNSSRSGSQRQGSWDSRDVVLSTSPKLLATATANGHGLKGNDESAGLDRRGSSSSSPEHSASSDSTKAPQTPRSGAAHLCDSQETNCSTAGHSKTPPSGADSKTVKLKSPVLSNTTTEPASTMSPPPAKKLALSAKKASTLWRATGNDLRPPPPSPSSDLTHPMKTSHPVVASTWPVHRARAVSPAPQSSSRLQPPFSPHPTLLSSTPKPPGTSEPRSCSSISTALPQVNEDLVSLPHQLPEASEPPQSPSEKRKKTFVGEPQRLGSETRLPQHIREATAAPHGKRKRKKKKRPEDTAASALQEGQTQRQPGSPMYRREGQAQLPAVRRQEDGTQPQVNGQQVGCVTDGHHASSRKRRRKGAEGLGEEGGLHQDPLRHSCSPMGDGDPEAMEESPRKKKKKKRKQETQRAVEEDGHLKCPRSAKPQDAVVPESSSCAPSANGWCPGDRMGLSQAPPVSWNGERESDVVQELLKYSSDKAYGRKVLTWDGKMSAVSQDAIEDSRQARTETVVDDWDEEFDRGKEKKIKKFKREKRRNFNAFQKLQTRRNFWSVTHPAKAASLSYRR
Summary of the method: as §1

[3] = target: T2, USP38 (UniProt Q8NB14)
T2 sequence (whole entry): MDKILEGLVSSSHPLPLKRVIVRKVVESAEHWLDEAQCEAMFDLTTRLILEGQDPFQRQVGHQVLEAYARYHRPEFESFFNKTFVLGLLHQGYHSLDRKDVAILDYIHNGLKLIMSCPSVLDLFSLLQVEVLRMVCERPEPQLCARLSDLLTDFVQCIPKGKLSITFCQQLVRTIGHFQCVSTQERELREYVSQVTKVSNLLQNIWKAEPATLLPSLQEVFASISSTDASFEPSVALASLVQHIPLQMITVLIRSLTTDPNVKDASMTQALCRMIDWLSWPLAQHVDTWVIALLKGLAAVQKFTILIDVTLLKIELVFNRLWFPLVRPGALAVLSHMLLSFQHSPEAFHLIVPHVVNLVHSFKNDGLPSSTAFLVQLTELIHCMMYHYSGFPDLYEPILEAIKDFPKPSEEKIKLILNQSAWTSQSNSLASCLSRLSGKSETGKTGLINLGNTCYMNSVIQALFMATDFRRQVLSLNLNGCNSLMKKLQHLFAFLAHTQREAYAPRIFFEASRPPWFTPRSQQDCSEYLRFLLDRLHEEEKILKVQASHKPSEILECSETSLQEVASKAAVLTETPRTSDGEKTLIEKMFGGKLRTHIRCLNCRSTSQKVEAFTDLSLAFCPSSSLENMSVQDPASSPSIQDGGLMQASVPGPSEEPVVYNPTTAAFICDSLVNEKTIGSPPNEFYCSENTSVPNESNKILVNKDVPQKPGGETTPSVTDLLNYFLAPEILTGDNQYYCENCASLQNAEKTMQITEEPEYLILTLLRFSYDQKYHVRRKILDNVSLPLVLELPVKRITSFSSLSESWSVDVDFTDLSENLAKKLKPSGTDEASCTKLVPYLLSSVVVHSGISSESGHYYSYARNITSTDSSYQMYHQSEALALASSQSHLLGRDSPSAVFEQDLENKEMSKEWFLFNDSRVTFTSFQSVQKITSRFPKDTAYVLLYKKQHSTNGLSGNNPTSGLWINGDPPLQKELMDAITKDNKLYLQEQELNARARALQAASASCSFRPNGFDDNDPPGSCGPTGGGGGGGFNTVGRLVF
Summary of the method: as §1

[4] = target: T3, USP39 (UniProt Q53GS9)
T3 sequence (whole entry): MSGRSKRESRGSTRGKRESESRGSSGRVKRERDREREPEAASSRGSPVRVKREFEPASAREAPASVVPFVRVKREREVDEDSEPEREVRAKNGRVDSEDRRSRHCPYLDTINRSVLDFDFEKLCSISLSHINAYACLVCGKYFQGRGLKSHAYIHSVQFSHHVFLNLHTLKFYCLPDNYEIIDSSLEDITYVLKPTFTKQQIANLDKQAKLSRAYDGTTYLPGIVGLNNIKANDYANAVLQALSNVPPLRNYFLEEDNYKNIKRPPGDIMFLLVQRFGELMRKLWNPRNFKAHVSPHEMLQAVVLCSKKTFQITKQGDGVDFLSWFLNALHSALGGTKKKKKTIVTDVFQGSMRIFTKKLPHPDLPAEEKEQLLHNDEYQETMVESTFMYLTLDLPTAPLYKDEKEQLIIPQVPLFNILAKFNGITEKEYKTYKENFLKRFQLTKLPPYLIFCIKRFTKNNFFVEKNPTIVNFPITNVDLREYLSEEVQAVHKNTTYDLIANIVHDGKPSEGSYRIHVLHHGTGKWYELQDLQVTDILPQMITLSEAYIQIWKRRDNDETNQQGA
Summary of the method: as §1

[5] = target: T4, USP4 (UniProt Q13107)
T4 sequence (whole entry): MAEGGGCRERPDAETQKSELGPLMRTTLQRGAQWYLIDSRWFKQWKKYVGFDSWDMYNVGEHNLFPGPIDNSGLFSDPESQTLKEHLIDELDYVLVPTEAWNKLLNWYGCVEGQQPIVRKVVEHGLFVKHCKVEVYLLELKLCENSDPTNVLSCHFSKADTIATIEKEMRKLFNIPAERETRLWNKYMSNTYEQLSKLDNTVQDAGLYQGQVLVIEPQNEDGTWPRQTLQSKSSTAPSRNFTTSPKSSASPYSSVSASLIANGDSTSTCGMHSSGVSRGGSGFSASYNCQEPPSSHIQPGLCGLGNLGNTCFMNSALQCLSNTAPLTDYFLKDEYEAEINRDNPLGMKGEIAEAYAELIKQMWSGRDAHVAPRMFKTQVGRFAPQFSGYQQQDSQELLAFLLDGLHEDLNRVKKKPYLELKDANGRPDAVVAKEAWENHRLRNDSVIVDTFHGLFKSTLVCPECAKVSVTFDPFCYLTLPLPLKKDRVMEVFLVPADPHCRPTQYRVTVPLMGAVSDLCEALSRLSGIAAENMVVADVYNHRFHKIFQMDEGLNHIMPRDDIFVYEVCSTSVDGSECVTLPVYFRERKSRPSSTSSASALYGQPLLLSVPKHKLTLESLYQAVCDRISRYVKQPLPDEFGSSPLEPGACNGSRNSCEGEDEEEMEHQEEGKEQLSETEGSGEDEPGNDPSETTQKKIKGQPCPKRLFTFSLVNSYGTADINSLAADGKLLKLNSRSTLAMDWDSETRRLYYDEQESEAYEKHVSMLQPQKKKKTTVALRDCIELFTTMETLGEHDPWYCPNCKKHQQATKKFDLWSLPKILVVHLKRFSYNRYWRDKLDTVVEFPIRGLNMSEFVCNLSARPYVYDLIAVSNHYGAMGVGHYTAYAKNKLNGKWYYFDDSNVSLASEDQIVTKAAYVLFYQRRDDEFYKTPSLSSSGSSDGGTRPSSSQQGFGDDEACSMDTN
Summary of the method: as §1

Measured: log2 ratio of Biotin-Ahx-Ub-VS probe labelling

Sequence of USP34 (Q70CQ2 whole entry, the tested form may be a part): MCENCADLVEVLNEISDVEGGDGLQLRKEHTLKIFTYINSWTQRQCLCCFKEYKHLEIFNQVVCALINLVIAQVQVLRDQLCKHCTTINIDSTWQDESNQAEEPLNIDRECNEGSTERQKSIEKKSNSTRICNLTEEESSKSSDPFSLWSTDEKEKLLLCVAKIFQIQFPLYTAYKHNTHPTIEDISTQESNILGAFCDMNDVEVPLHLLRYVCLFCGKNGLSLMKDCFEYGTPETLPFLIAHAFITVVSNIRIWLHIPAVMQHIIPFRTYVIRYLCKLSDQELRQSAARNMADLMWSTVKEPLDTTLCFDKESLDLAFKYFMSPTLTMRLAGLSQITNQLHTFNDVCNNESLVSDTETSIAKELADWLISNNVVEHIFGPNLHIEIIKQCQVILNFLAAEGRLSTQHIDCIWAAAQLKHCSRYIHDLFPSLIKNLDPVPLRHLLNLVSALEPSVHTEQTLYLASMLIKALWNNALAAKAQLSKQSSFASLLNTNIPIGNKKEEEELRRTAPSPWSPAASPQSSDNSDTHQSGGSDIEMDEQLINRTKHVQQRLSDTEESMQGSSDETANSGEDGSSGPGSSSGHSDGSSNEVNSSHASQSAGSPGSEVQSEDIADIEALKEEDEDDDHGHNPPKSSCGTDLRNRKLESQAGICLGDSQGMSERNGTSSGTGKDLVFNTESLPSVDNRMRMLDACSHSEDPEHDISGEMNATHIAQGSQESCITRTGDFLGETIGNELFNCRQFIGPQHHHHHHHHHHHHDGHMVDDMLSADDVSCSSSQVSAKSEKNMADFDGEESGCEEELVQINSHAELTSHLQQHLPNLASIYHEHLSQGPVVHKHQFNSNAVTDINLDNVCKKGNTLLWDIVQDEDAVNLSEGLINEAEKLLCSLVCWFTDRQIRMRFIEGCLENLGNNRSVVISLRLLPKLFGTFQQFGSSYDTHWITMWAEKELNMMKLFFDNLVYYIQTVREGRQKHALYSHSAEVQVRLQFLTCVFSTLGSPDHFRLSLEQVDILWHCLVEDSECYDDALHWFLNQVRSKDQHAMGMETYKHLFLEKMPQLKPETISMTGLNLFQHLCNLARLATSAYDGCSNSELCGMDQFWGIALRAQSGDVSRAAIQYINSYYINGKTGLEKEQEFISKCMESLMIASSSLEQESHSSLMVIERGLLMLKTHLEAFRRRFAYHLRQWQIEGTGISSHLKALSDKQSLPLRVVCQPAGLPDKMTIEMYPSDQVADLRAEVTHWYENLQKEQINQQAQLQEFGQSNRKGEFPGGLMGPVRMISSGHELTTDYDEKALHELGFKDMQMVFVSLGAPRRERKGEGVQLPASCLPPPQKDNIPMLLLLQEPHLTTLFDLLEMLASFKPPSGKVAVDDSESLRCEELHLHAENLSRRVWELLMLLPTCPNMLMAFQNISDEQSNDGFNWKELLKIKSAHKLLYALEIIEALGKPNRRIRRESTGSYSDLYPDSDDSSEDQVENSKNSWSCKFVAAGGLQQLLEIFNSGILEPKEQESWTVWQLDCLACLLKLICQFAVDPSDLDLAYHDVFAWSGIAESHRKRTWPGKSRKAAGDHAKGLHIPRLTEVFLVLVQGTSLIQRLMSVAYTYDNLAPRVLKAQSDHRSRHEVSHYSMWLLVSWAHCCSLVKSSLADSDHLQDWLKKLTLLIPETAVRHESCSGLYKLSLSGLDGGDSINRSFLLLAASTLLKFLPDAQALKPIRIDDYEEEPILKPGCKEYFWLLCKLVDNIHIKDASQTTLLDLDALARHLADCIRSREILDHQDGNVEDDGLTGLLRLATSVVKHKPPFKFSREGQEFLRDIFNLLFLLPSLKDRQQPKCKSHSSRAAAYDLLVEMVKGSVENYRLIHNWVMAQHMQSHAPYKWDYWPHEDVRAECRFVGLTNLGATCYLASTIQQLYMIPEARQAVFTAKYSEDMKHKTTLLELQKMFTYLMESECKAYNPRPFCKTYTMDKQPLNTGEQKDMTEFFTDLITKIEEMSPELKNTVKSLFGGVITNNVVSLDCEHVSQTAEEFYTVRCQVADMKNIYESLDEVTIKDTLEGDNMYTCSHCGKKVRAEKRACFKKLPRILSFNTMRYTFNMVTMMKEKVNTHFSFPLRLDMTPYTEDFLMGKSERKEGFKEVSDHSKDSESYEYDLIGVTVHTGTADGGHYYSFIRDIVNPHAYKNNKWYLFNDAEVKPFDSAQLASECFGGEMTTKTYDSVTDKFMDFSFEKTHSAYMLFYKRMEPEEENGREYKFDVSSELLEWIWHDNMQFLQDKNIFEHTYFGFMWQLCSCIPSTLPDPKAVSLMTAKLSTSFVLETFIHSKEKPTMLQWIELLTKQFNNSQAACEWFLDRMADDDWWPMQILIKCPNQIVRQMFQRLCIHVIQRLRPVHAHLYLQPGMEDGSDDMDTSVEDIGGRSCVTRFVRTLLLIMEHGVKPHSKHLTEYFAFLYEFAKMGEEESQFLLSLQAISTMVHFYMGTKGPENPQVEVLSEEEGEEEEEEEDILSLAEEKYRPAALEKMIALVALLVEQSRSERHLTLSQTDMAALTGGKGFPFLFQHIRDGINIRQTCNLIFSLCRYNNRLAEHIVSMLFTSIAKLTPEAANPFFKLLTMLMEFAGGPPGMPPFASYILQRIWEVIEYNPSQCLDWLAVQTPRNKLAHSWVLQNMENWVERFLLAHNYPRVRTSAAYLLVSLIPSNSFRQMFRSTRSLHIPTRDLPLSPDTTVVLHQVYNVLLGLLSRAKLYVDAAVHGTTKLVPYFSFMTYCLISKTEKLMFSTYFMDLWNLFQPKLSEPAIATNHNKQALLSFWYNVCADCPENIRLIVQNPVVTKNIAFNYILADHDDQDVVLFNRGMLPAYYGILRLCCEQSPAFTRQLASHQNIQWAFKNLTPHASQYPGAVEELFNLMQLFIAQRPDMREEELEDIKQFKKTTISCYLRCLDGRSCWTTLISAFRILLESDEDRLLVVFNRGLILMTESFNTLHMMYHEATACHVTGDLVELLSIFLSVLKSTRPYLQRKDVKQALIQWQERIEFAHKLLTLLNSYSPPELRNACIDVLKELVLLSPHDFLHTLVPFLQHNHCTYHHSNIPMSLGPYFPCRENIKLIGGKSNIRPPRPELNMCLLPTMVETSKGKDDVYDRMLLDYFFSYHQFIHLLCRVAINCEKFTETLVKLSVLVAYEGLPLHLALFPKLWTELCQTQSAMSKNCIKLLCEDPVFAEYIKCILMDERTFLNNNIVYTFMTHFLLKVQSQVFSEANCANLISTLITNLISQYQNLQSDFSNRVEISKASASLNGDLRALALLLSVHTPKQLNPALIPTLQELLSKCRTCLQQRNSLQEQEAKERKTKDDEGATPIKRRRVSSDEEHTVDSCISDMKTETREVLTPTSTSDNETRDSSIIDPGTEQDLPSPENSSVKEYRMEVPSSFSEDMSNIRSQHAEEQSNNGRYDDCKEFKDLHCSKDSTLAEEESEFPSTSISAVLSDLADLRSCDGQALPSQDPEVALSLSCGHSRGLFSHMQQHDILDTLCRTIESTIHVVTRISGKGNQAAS

Cc1noc(C)c1CNC(=O)CCl
inactive: [1] -0.584 | [2] -0.32 | [3] -0.547 | [4] 0.303 | [5] -0.608

— the supplement of paper PMC11732987, “Enantioselective OTUD7B fragment discovery through chemoproteomics screening and high-throughput optimisation” (Communications Chemistry, 2025)
